This is one part of a sample in which hits are shown more often than they occur.
IDE exosite inh – exo-site inhibitors of human IDE, primary screen, biochemical, fluorescence anisotropy, probe displacement. Insulin-degrading enzyme (Homo sapiens), P14735. purified IDE, FL-6b probe fluorescence polarization; stronger effect = lower value. z-score at 20 µM. 17,000 tested, 6.3% active;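 active = z-score of -3 or lower, meaning strong loss of probe binding signal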;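 also: His-tagged human IDE residues 42-1019 made in E. coli with 30 nM FL-6b probe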
* marks the source's active call; other numbers are inactive results; ! = a repeat was not active.

SMILES	IDE exosite inh
Cc1ccccc1-c1ccc([C@H]2[C@@H](CO)N3CCCCN(CC4CC4)C[C@@H]23)cc1	-3.5*
OC[C@@H]1[C@@H](c2ccc(-c3cccnc3)cc2)[C@@H]2CN(CC3CC3)CCCCN12	1.1
c1cc(-c2ccc(C3[C@H]4CNC[C@@H]3N4Cc3nccs3)cc2)ccn1 (stereo partly drawn)	0.29
COc1ccc(C#Cc2ccc([C@H]3[C@H](CO)N4C(=O)CN(C(=O)c5ccncc5)C[C@@H]34)cc2)cc1	1.4
O=C(Nc1ccccc1F)N1CCCCN2[C@@H](CO)[C@@H](c3ccc(C#Cc4cccnc4)cc3)[C@@H]2C1	-0.043
COc1cccc(CN2[C@@H]3CNC[C@H]2C3c2ccc(-c3ccc(C#N)cc3)cc2)c1 (stereo partly drawn)	0.55
COc1cccc(C#Cc2ccc([C@H]3[C@H]4CN(C(=O)c5ccccc5)CC(=O)N4[C@H]3CO)cc2)c1	-0.5
O=C(Cc1ccccn1)N1CC(=O)N2[C@H](CO)[C@@H](c3ccc(-c4ccccc4)cc3)[C@H]2C1	-0.4
Cc1ccccc1-c1ccc([C@H]2[C@H](CO)N3C(=O)CN(C(=O)Nc4cccc(F)c4)C[C@@H]23)cc1	-3*
O=C(c1cccnc1)N1CC(=O)N2[C@@H](CO)[C@@H](c3ccc(-c4ccccc4F)cc3)[C@@H]2C1	0.48
CO[C@@H](CN(C)C(=O)c1ccccc1F)[C@@H](C)CN([C@@H](C)CO)S(=O)(=O)c1ccc(F)cc1	0.68
CC(C)(O)C#Cc1ccc([C@H]2[C@H](CO)N3CCCCN(C(=O)c4ccncc4)C[C@@H]23)cc1	-1.3
Cc1cccc(-c2ccc([C@@H]3[C@H]4CN(C(=O)c5cnccn5)CC(=O)N4[C@H]3CO)cc2)c1	-16*
O=C(Nc1ccc(F)cc1)N1C[C@H]2[C@@H](c3ccccc31)[C@H](CO)N2Cc1ccccc1Cl	2.2
Cc1ccc(-c2ccc([C@H]3[C@H](CO)N4C(=O)CN(C(=O)NC(C)C)C[C@@H]34)cc2)cc1	-0.41
OC[C@H]1[C@H](c2ccc(C#Cc3ccccc3F)cc2)[C@@H]2CN(Cc3cncnc3)CCCCN12	-2.3
COCC(=O)N1CCCCN2[C@H](C1)[C@@H](c1ccc(C#Cc3ccc(OC)cc3)cc1)[C@@H]2CO	4.1
CN(C)C(=O)c1cccc(-c2ccc([C@H]3[C@H]4CN(C(=O)C5CCC5)CC(=O)N4[C@H]3CO)cc2)c1	0.17
N#C[C@@H]1[C@H](c2ccccc2/C=C/c2ccccc2)[C@H](CO)N1S(=O)(=O)c1ccccc1	3.4
CN(C)CC#Cc1ccc([C@@H]2[C@@H](CO)N3C(=O)CN(C(=O)c4ccc(F)cc4)C[C@@H]23)cc1	0.55
O=C(C1CCC1)N1CC(=O)N2[C@H](CO)[C@@H](c3ccc(-c4ccccc4F)cc3)[C@@H]2C1	-9.1*
COCC(=O)N1CCCCN2[C@H](CO)[C@@H](c3ccc(-c4cccc(C)c4)cc3)[C@H]2C1	-0.66
COc1ccc(S(=O)(=O)N2CCCCN3[C@H](CO)[C@@H](c4ccc(-c5cccnc5)cc4)[C@@H]3C2)cc1	-2.2
Cc1cccc(-c2ccc([C@@H]3[C@H](CO)N4C(=O)CN(C(=O)c5cnccn5)C[C@@H]34)cc2)c1	-11*
CCCNC(=O)N1CC(=O)N2[C@H](CO)[C@H](c3ccc(C#Cc4ccc(F)cc4)cc3)[C@@H]2C1	-0.11
SMILES	IDE exosite inh
CCN1[C@@H]2Cn3c(ccc(-c4ccc(F)cc4)c3=O)[C@H]1[C@@H](C(=O)Nc1nccs1)[C@@H]2CO	0.81
COc1ccc2c3c(n(C)c2c1)[C@H](CO)N(Cc1ccccc1Cl)CC31CCN(C(=O)CC2CC2)CC1	-4.1*
CC[C@H]1C/C=C\C[C@H](CC)NC(=O)[C@H](C)CC(=O)N1	1.1
O=C(Cc1ccncc1)N1CC[C@@H]2[C@H]1c1cc(Br)ccc1N[C@@H]2CO	1.5
O=C(c1cccnc1)N1CC(=O)N2[C@@H](CO)[C@@H](c3ccc(-c4cccnc4)cc3)[C@@H]2C1	2.6
CN(C)CC(=O)N1CCCCN2[C@H](CO)[C@H](c3ccc(-c4ccccc4)cc3)[C@H]2C1	2.3
CN1CCCCN2[C@H](CO)[C@@H](c3ccc(C#CC4(O)CCCC4)cc3)[C@H]2C1	3.3
CCc1csc(N2[C@H](CO)[C@@H](c3ccc(C4=CCCC4)cc3)[C@@H]2C#N)n1	3
Cc1ccccc1-c1ccc([C@@H]2[C@H](CO)N3C(=O)CN(C(=O)c4ccncc4)C[C@@H]23)cc1	-5.3*
O=C(NC[C@H]1[C@H](c2ccccc2)[C@@H](CO)N1Cc1cccnc1)c1ccccn1	0.14
O=C(c1ccncc1)N1CC(=O)N2[C@H](CO)[C@H](c3ccc(-c4ccccc4)cc3)[C@@H]2C1	2.2
Cc1ccccc1-c1ccc([C@H]2[C@H]3CN(C(=O)c4ccncc4)CC(=O)N3[C@H]2CO)cc1	0.38
